# Screening results from PubChem.
# KDM5B inh: inhibitors of human KDM5B histone demethylase. Q9UGL1. KDM5B demethylase, FDH-coupled NADH fluorescence (FDH is formaldehyde dehydrogenase). Potency, µM (doses to about 57.7 µM), most hits filed as inhibitors. 220,000 compounds, 2.6% hits. AID 1347165; active = well fitted inhibition curve with a large enough effect; note: nearly all actives have a fitted effect of over 70% in size
#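 Compound dilutions met 200 nM (final) KDM5BΔAP for 10 min at room temperature before substrate addition. The substrate mix held 12.5 µM H3K4me3 with cofactors 25 µM α-ketoglutarate and 50 µM Fe²⁺. NADH signal gain over 30 min defined activity.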
# Numbers stand for hits; . = inactive. Many of the other results were omitted from the sample, so hits are more common in it than they were.
SMILES,KDM5B inh
COc1cccc(-c2cc(C3CCN(C(=O)Nc4cc(Cl)ccc4C)CC3)[nH]n2)c1,.
COc1c(CNCc2nnc3n2CCCCC3)c(C(C)C)nn1C,.
CSc1ccccc1NC(=O)c1ccc2c(c1)NC(=O)CO2,.
COCCNc1ncccc1-c1noc([C@@H]2CCCN2CC(C)(C)C)n1,35.5µM
Cc1ccsc1CN(CC1CCCO1)C(=O)COc1ccc(Cl)cc1Cl (centres undefined),.
COc1ccc(OCCNC(=O)c2ccc3[nH]c(C)c(C)c3c2)cc1,.
CN(C)CCNC(=O)C(C)(C)Oc1nn(CC2CCOCC2)c2ccccc12,32µM
CN1CCC2(C1)CN(CC1CCOCC1)c1ccc(C(=O)NCCc3ccccc3)cc12 (centres undefined),32µM
Cc1ccc(Cn2c(C3CCN(C(=O)c4cccc(F)c4)CC3)n[nH]c2=O)cc1,.
COc1cncc(N2C[C@H]3[C@H](C2)[S+](=O)([O-])C(C)(C)C(=O)N3Cc2ccccc2)c1,7.1µM
S=C(NCCSc1ccc(Cl)cc1)NCCc1ccccc1,.
CCCn1cc(-c2ccnc(NC3CCN(Cc4cccnc4)CC3)n2)c(C)n1,32µM
COCC(=O)N1CCCn2cc(-c3cccc(C#N)c3)nc21,25.1µM
COc1ccc(Cl)cc1NC(=O)C1CCN(c2nccnc2Oc2ccccc2C)CC1,.
Cc1ccc(C(=O)OCC(=O)Nc2cccc(N3CCCC3=O)c2)c(O)c1,.
Cc1ccc(CC(=O)NCCc2c[nH]c3ccc(C)cc23)cc1,.
Cc1cc(CN(C)c2ccc(-c3nc(-c4ccccc4F)no3)cn2)on1,31.6µM
CN(CC(=O)NC(=O)NCCC1=CCCCC1)C1CCCCC1,.
O=S(=O)(Nc1nc2ccccc2nc1Nc1cccc(F)c1)c1cccs1,.
COc1ccc(C(C)=O)cc1COC(=O)C12CC3CC(CC(Br)(C3)C1)C2,.
CN(C(=O)Cn1nc(-c2ccccc2F)ccc1=O)C1CCS(=O)(=O)C1 (centres undefined),.
CCCC1(C(=O)O)CCCN(C(=O)c2cccnc2OCC)C1 (centres undefined),.
O=C1OCCC1N1CCN(c2ccccc2O)CC1 (centres undefined),.
CC(C)CN1C(=O)c2cccn2CC1CNC(=O)Cc1cccc(F)c1 (centres undefined),.
COC(=O)[C@@H]1Cc2c([nH]c3ccccc23)[C@H]2C[C@@H](NCCN3CCOCC3)C[C@@H](c3ccc(OC(F)(F)F)cc3)N21,.
SMILES,KDM5B inh
O=C(c1nc2sccn2c1Br)N1CCC(N2CCCCC2)CC1,.
O=C(Nc1ccccc1)c1nc2c(o1)CCN(Cc1ccc(O)cc1)CC2,.
CCCN(CC(=O)NC(=O)NC1CCCC1)Cc1ccc(C#N)cc1,.
CCOC(=O)c1ccc(NC(=O)CCn2nc(C)c(S(=O)(=O)N3CCCCC3)c2C)cc1,.
CN(CC(=O)Nc1ccc(F)cc1)C(=O)COc1ncnc2sccc12,.
Cn1nc(C(=O)OC2CCC(C(C)(C)C)CC2)c2ccccc2c1=O (centres undefined),.
CCO[C@H]1C[C@@H](O)C12CCN(C(=O)CCCc1ccccc1)CC2,.
CC(C)OC(=O)N1CCC(COc2ccc3c(cnn3CCC(=O)O)c2)CC1,.
CCOc1ccc(-n2nnc(C(=O)Nc3ccccc3CC)c2N)cc1,.
CSCC(=O)N[C@H]1CCN2C(=O)c3ccc(Cl)cc3NC(=O)[C@H]12,.
O=C(COc1ccccc1)N[C@H]1CO[C@H]2[C@@H]1OC[C@@H]2Nc1nccc(-c2cccs2)n1,28µM
CN1CCC2(C1)CN(CC1CCOCC1)c1ccc(C(=O)NCCOc3ccccc3)cc12 (centres undefined),22µM
O=C(C1CCCC1)N1CC2(CCCCN2CC2CC2)Cc2ccccc21 (centres undefined),.
COc1ccccc1-c1ccc(CN2C3CCC2CN(C(=O)c2ccncc2)C3)cc1,.
COc1cc(C2C(C#N)=C(N)OC3=C2C(=O)CC(C)(C)C3)cc(OC)c1OC(=O)N1CCOCC1 (centres undefined),.
Cc1nn(-c2ccccc2)c(Oc2ccccc2F)c1CCC(=O)N1CCSCC1,.
Cc1ccc(-c2cn3c(n2)N(C(=O)Cn2ccnc2C)CCC3)cc1,.
O=C(COc1ccc2c(=O)c(-c3ccccc3)coc2c1)Nc1ccc2c(c1)OCO2,.
O=C(NC1CC1)c1cc(-c2ccccc2F)cc2c1OCCN2Cc1cccnc1,32µM
Cc1nn(-c2ccc3nnc(C)n3n2)c2c1C(c1cccc(OC(F)F)c1)CC(=O)N2 (centres undefined),.
Cc1ccc(-c2cn3c(n2)N(C(=O)c2cnccn2)CCC3)cc1,.
CCc1ccc(CNC(=O)C2CCN(c3nc4ccccc4nc3C(F)(F)F)CC2)cc1,.
COc1ccc(Cc2nc3nccc(-c4ccc(OC)cc4)n3n2)cc1,14µM
Cn1cnc2ccc(Nc3ccccc3)nc2c1=O,.
Cc1cc2cc(NS(=O)(=O)c3ccc(C)c(C)c3)ccc2[nH]1,.
SMILES,KDM5B inh
COCc1nc2nc(-c3ccccc3)c(Nc3ccc(F)cc3)cc2n1C,32µM
Cc1ccc(C)c(-c2[nH]ncc2CN2CCCC(CO)(CCc3ccccc3)C2)c1 (centres undefined),.
CC(C)NC(=O)c1ccccc1OCC1CCCN(Cc2ccc(F)cc2)C1 (centres undefined),.
CN(Cc1ccccc1)C(=O)C1=NO[C@@H]2CN(Cc3ccc(F)cc3)C[C@H]12,.
Cc1nn2c(c1-c1cccnc1N1CCOCC1)N(C(=O)c1cc3ccccc3n1C)CCC2,.
CCc1ccc(NC(=O)CSc2nc3ccsc3c(=O)[nH]2)cc1,.
O=C(CCC1CCN(c2cc(NC3CC3)ncn2)CC1)Nc1ccccc1,.
COc1cccc(-c2cc(-c3ccc(OC)nc3)c3cncn3c2)c1,32µM
O=C(Cc1c[nH]c2ncc(-c3ccncc3)cc12)NCc1cccnc1,.
O=[S+]([O-])(c1ccccc1)N1CCn2c(nnc2-c2ccc(Cl)cc2)C1,.
CC(C)CCNCc1ccncc1,.
CN(CC(=O)NCCc1cccc2ccccc12)c1ncnc2nc[nH]c12,.
O=C(c1cccs1)N1CCCCCCC1,.
Cn1cc(C(=O)NCC2CN([S+](=O)([O-])c3ccccc3Cl)CC23CN(c2ccccc2)C3)cn1 (centres undefined),.
Cc1ccc(C)c(NC(=O)c2n[nH]c(=O)c3ccccc23)c1,.
CCCOc1nccnc1NC1CCN(C(=O)c2ccccn2)CC1,28µM
CCOC(=O)c1cc(-c2ccccc2)nc2c(C)cc(C)cc12,.
CCOc1ccccc1CN1C[C@@H](CO)[C@H](c2ccccn2)C1,.
O=C(N[C@H]1CCN2C(=O)c3cc(-c4cccs4)ccc3NC(=O)[C@H]12)C1CCCC1,40µM
Cc1nc2ccc(C(=O)NCCCN3CCOCC3)cc2nc1C,.
COc1ccc(Nc2cc3c(nc2OC)nc(CCc2ccccc2)n3C)cn1,18µM
COc1ccc(C2Cn3cnc(-c4nc(-c5ccc6c(c5)OCO6)no4)c3CO2)cc1 (centres undefined),14µM
COc1ccc(Nc2nc(N3CCN(c4ccccc4OC)CC3)nc3c2cnn3C)cc1,.
COC(=O)CCNC(=O)c1cccc(C)c1,.
